A short description of experiment [1]: qHTS profiling for inhibitors of Plasmodium falciparum (3D7) proliferation (AID 743322).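 Note: infected erythrocytes exposed to compound for 72 h before lysis; 100% = DMSO vehicle wells and 0% = 0.29 µM artemisinin.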 Particulars: P. falciparum 3D7 proliferation; at 28.7 µM (top of the series) unless noted. The gist of the method:
(§1)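 Parasite DNA was quantified by SYBR Green I fluorescence (ex 485, em 535 nm) after overnight lysis in saponin/Triton buffer at room temperature. Cultures at 0.3% parasitemia and 2.5% hematocrit were first exposed to compound for 72 h at 37 C; signals were normalised to artemisinin (0.29 uM) and vehicle wells.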
For orientation: qHTS replaces the single test concentration by a dilution series.

The nature of experiment [2]: qHTS profiling for inhibitors of Plasmodium falciparum (DD2) proliferation (AID 743323; call rule not given here). The following applies: lower = more inhibition; at 28.7 µM (top of the series) unless noted. In short, it runs like this:
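Parasite DNA quantified by SYBR Green fluorescence (ex 485, em 535 nm) after saponin/Triton lysis and overnight dark incubation. Cultures: 0.3% parasitemia, 2.5% hematocrit, 72 h, 37 C; data scaled between DMSO and 0.29 uM artemisinin.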

Experiment [3] can be described thus: qHTS profiling for inhibitors of Plasmodium falciparum (HB3) proliferation (AID 743324).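 Note: 100% = DMSO vehicle wells and 0% = artemisinin-treated control wells.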 The following applies: Plasmodium falciparum HB3 blood-stage proliferation; at 28.7 µM (top of the series) unless noted. The gist of the method: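 SYBR Green fluorescence (485 ex/535 em) of lysed cultures, incubated overnight at room temperature in the dark, quantifies parasite DNA. Infected erythrocytes at 0.3% parasitemia and 2.5% hematocrit were exposed 72 h; values normalized to DMSO and 0.29 uM artemisinin controls.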

Experiment [4] can be described thus: qHTS assay for environmental chemicals that activate the Aryl hydrocarbon Receptor (AhR) signaling pathway (AID 651777). For activation: % of control where 0% means no effect. Note: nearly all actives have a fitted effect of over 15% in size. Note: potency is the fitted concentration of half-maximal effect. The following applies: 1A2-DRE human hepatoma cells, luciferase, 24 h; activation: stronger effect = higher value. In short, it runs like this:
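Human hepatoma 1A2-DRE cells stably carrying a DRE/CYP1A2 promoter–luciferase reporter, 1,200 cells/well, exposed to compound 24 hr at 37 C. Luciferase read by One-Glo luminescence after 30 min at room temperature; increased signal marks AhR activation.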

Experiment [5] deals with Peroxisome proliferator-activated receptor alpha (Homo sapiens) (UniProt Q07869). In words: qHTS assay for small molecule agonists of the peroxisome proliferator-activated receptor alpha (PPARalpha) signaling pathway (AID 651778). Note: % of control where 0% means no effect. The following applies: PathHunter PPARalpha complementation, chemiluminescence, 6 h; max response: stronger effect = higher value. In short, it runs like this:
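Enzyme-fragment complementation assay in which ligand-bound PPARalpha translocates and forms an active enzyme that generates chemiluminescence. Cells were plated overnight, exposed to compound for 6 hr at 37 C, and then given detection reagent for 60 min at room temperature.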

A short description of experiment [6]: qHTS assay for small molecule agonists of the antioxidant response element (ARE) signaling pathway measured by Nrf2-dependant transcriptional activity - cell viability counter screen (AID 720653; active = well fitted curve in the direction sought with a large enough effect in the repeat runs; an effect the other way counts as inactive or inconclusive; note: potency is the fitted concentration of half-maximal effect). Particulars: ARE-bla HepG2 viability, CellTiter-Glo ATP luminescence, 16 h; max response: stronger effect = lower value. The gist of the method:
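ARE-bla HepG2 cells treated with compounds for 16 h at 37C; this counter screen measures viability as intracellular ATP by CellTiter-Glo luminescence after 30 min at room temperature.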

A short description of experiment [7]: qHTS assay for cell viability of HEK293 cells (AID 743288). Note: potency is the fitted concentration of half-maximal effect; nearly all actives have a fitted effect of over 50% in size. Particulars: ATP luminescence (CellTiter-Glo), 18 h; max response: stronger effect = lower value. The gist of the method:
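ATP luminescence (CellTiter-Glo) reports metabolically competent cell number after parental HEK293 cells, 2,000/well, were treated with DMSO-dissolved compounds for 18 h at 37 C; reagent incubation 30 min, room temperature.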

Experiment [8] can be described thus: qHTS assay for cell viability of the p53RE-bla HCT-116 cell line (AID 743292). Note: potency is the fitted concentration of half-maximal effect; nearly all actives have a fitted effect of over 55% in size. The gist of the method: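 CellSensor p53RE-bla HCT-116 cells (4,000/well) pre-incubated 5 h at 37 C, then exposed to compounds in DMSO for 16 h at 37 C. Viability read as ATP content by CellTiter-Glo luminescence after 30 min at room temperature.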
The nature of experiment [9]: qHTS profiling of the MIPE4 collection as inhibitors of Plasmodium falciparum (3D7) proliferation (AID 743344; call rule not given here;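 note: scaled between DMSO vehicle wells and 0.29 µM artemisinin as full inhibition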). Particulars: P. falciparum 3D7 in erythrocytes, SYBR Green DNA fluorescence, 72 h; at 5.51 µM (top of the series) unless noted. The gist of the method: as §1
Experiment [10] can be described thus: qHTS profiling of the MIPE4 collection as inhibitors of Plasmodium falciparum (DD2) proliferation (AID 743345; call rule not given here). Particulars: P. falciparum Dd2 in erythrocytes, SYBR Green DNA, 72 h; at 5.51 µM (top of the series) unless noted. The gist of the method:
as §1

Experiment [11] is described as follows: qHTS profiling of the MIPE4 collection as inhibitors of Plasmodium falciparum (DD2) proliferation (Rep 2) (AID 743346; call rule not given here). Particulars: P. falciparum Dd2 in erythrocytes, SYBR Green DNA, 72 h; at 5.51 µM (top of the series) unless noted. In short, it runs like this: as §1
A short description of experiment [12]: qHTS profiling of the MIPE4 collection as inhibitors of Plasmodium falciparum (HB3) proliferation (AID 743347; call rule not given here;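 note: plate controls were DMSO vehicle wells for no effect and artemisinin wells for full effect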). Particulars: P. falciparum HB3 in erythrocytes, SYBR Green DNA, 72 h; at 5.51 µM (top of the series) unless noted. In short, it runs like this:
as §1

A short description of experiment [13]: qHTS Assay for Identifying Gametocytocidal Compounds (AID 743244).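 For max response: % is set by controls: 0 for no effect and ±100 for the full control effect; actives lower the fluorescent signal which means gametocytes are killed.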 Note: potency is the fitted concentration of half-maximal effect. The following applies: P. falciparum 3D7 stage III-V gametocytes, alamarBlue, 72 h; max response: stronger effect = lower value. The gist of the method: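 Late gametocytes (III–V), P. falciparum 3D7; 72 h drug, then 24 h alamarBlue; resazurin reduction read by fluorescence.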
In experiment [14] the target is Cytochrome P450 2C9 (Homo sapiens) (UniProt P11712). Put plainly: qHTS Assay for Inhibitors and Substrates of Cytochrome P450 2C9 (AID 883). For activity change, negative = inhibition: % is set by controls: 0 for no effect and ±100 for the full control effect. Note: nearly all actives have a fitted effect of over 60% in size. Note: potency is the fitted concentration of half-maximal effect. In short, it runs like this:
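Signal: luciferase luminescence reporting luciferin produced by CYP2C9. Conditions: 10nM enzyme, Luciferin-H 100uM at KM, 25mM KPO4, 37C, 60 min NADPH-driven reaction. Reference: 57uM sulphaphenazole as 100% inhibition.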

For experiment [15], the target named is Guanine nucleotide-binding protein G(i) subunit alpha-1 (Homo sapiens) (UniProt P63096). Put plainly: qHTS Assay for Inhibitors of RGS12 GoLoco Motif Activity (Green Fluorophore) (AID 879).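 Note: 0% = labeled peptide with Gαi1 and full inhibition = labeled peptide alone without protein; negative values mean loss of peptide binding seen as reduced polarization.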 The gist of the method: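 A drop in FITC polarization marked displacement of the FITC-tagged RGS12 GoLoco peptide (10 nM) from Gαi1 (50 nM). Compounds were incubated 10 min at room temperature in Tris pH 7.5 buffer containing 150 mM NaCl, 0.1 mM GDP and 0.05% NP40; unlabeled peptide titration served as control.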

In experiment [16] the target is Cytochrome P450 3A4 (Homo sapiens) (UniProt P08684). Put plainly: qHTS Assay for Inhibitors and Substrates of Cytochrome P450 3A4 (AID 884). For activity change, negative = inhibition: % is set by controls: 0 for no effect and ±100 for the full control effect. Note: nearly all actives have a fitted effect of over 50% in size. Note: potency is the fitted concentration of half-maximal effect. The gist of the method: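 Luminescent readout of luciferin produced by CYP3A4 (20 nM) dealkylation of Luciferin-PPXE, 25 uM (its KM). NADPH-driven reaction ran 60 min at RT after 10 min compound preincubation; data scaled to 57 uM ketoconazole as 100% inhibition.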

Experiment [17] shares this target. In words: qHTS Assay for Activators of Cytochrome P450 3A4 (AID 885). Note: nearly all actives have a fitted effect of over 65% in size. Note: potency is the fitted concentration of half-maximal effect. In short, it runs like this:
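Luminescent readout of luciferin formed from 25 uM Luciferin-PPXE (KM level) by 20 nM CYP3A4 in 200 mM KPO4, with 60 min NADPH-driven reaction at room temperature after 10 min compound exposure. Ketoconazole (57 uM) defined 100% inhibition.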

For experiment [18], the target named is Alpha-galactosidase (Coffea arabica) (UniProt Q42656). In words: Counterscreen for Glucocerebrosidase Inhibitors: qHTS Assay for Coffee Bean alpha-Galactosidase at pH 4.5 (AID 957).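 Note: plate controls were enzyme alone for no effect and no enzyme for full effect.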 In short, it runs like this: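 Enzyme is added first (2 nM final), then compounds titrated from 0.7 nM to 77 uM, then 80 uM 4-methylumbelliferyl alpha-D-galactopyranoside; after 20 min at room temperature a pH 10 NaOH/glycine stop precedes fluorescence reading at 365/440 nm.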

Experiment [19] has the same target. Put plainly: Counterscreen for Glucocerebrosidase Inhibitors: qHTS Assay for Coffee Bean alpha-Galactosidase at pH 5.9 (AID 998).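 Note: plate controls were uninhibited enzyme for no effect and no-enzyme basal signal for full effect.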 In short, it runs like this:
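Enzyme 2 nM + cpd (0.7 nM–77 uM titration) + 4-MU-alpha-Gal 80 uM, pH 5.9 citrate/Tween-20, RT 20 min, NaOH/glycine stop pH 10, fluor 365/440. Normalized to no-enzyme and full-activity controls; Hill-fit AC50.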
A general note: The purpose of a counterscreen is to sort out artefacts and off-target activity.

“And” between values parts separate entries of the source, which are not always exact repeats. Equal values may be shown once. Records with an inconclusive call do not appear. The source made the active and inactive calls. Unless noted, calls come from the whole dose curve; as a rule, active = well fitted curve in the direction sought with a large enough effect; inconclusive = small, poorly fitted or top-dose-only effect, or another doubt; inactive = no such curve, though single readings can be large; an effect the other way counts as inactive or inconclusive.

Cytochrome P450 2C9 (Homo sapiens), sequence (P11712 whole entry, looked up): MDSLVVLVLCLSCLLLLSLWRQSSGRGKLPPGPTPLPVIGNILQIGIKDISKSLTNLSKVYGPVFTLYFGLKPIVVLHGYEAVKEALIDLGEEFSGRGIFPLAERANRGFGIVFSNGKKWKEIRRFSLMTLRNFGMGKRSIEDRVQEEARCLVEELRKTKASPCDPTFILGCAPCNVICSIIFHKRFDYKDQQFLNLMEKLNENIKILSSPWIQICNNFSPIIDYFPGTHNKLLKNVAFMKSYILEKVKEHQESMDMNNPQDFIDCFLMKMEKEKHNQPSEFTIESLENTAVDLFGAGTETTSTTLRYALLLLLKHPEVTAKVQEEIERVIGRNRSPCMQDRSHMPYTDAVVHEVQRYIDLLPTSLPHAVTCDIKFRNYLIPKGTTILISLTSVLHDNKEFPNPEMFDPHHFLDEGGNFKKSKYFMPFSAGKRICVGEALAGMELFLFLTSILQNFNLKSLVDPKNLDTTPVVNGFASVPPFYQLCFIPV
Alpha-galactosidase (Coffea arabica), sequence (Q42656 whole entry, looked up): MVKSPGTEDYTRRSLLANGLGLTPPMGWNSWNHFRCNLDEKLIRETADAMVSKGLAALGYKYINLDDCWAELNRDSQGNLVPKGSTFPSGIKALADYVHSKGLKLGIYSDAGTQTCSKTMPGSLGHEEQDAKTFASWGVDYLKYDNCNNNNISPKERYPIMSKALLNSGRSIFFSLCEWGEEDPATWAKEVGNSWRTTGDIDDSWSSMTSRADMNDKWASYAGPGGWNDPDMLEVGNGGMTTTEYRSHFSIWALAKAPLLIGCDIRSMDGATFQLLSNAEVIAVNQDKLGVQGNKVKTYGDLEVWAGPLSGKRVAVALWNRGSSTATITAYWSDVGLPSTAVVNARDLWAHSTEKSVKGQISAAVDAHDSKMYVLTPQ
Guanine nucleotide-binding protein G(i) subunit alpha-1 (Homo sapiens), sequence (P63096 whole entry, looked up): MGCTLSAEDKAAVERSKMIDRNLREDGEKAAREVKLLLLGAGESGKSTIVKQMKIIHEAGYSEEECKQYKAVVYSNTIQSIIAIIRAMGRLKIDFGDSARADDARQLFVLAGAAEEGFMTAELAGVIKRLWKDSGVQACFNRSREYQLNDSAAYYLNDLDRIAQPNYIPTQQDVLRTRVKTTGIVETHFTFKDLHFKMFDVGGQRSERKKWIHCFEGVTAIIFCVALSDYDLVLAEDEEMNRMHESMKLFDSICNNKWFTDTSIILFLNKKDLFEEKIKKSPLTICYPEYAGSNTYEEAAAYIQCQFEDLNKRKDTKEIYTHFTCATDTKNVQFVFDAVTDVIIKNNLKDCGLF
Peroxisome proliferator-activated receptor alpha (Homo sapiens), sequence (Q07869 whole entry, looked up, the tested form may be a part): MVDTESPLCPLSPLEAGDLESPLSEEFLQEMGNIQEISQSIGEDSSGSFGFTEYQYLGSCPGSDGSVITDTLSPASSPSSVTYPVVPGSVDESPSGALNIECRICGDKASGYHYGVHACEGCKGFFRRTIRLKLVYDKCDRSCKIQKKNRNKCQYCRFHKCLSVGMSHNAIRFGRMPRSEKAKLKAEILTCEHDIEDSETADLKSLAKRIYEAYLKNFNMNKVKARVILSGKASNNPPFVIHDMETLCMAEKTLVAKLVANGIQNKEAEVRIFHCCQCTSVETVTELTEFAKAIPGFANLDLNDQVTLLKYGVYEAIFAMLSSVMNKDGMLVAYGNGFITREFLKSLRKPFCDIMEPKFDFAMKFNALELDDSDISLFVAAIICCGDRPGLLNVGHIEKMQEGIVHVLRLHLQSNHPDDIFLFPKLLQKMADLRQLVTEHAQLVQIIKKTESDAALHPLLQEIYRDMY

As to `CCCCN(CCCC)CCC(OC(=O)O[C@@H]1CCC[C@]2(C1)OOC1(O2)C2CC3CC(C2)CC1C3)c1cc2c(Cl)cc(Cl)cc2c2cc(C(F)(F)F)ccc12` (stereo partly drawn), the remaining parasite growth % (stronger effect = lower value) in experiment [1] was -0.394%. In [2], this compound yielded an activity, percent of control of 0.0994%. In addition, in experiment [3], the remaining proliferation (% of control), lower = more inhibition is 0.359%.
Take `CCC[CH2][Sn]([CH2]CCC)([CH2]CCC)[O]C(=O)c1ccccc1`: the activation in [4] was -10.5% (inactive). In [5], the max response was -0.767% (inactive). In addition, the results for the Potency in experiment [6], in experiment [7] and in experiment [8] were 3.98 µM (active), 7.08 µM (active) and 6.31 µM (active), respectively.
For the compound `COC(=O)C1(O)CC2OC1(C)n1c3ccccc3c3c4c(c5c6ccccc6n2c5c31)C(=O)NC4` (stereo not drawn), the parasite growth, % of DMSO control in [9] amounted to 4.95%. Further, the parasite growth remaining, % of DMSO control (lower = more inhibition) in experiment [10] stood at 7.86%. This compound also gave a parasite growth, % of control (lower = inhibition) in experiment [11] of 21.3%. This compound gave a growth, % of control in experiment [12] of 4.75%.
For the compound `C[C@@H]1[C@H](O)[C@@H](C)/C=C/C=C/CC/C=C/C=C/C=C/C=C/[C@H](O[C@H]2O[C@@H](C)[C@H](O)[C@@H](N)[C@H]2O)CC2O[C@](O)(C[C@@H](O)[C@H](O)CC[C@@H](O)C[C@@H](O)C[C@@H](O)CC(=O)O[C@H]1C)C[C@H](O)[C@H]2C(=O)O`, the max response in [13] was -9.77% (inactive).
As for `C[C@H](Br)C(=O)c1ccc2cc(Br)c3ccccc3c2c1`, the activity change, negative = inhibition in experiment [14] was 58.8% [at 11.4 µM] (inactive).
For `C[C@@]12C=CC(=O)C=C1CC[C@@H]1C2=CC[C@]2(C)[C@@H]1CC[C@H]2C(=O)CN1CCN(c2cc(N3CCCC3)nc(N3CCCC3)n2)CC1`, the Potency entry in [15] and in experiment [17] was “inactive” throughout. For the same compound, the Potency in experiment [16] was 3.16 µM (active). In addition, the compound was classed as inactive in experiment [18] and in experiment [19].
`Cc1c2ccccc2c(C)c2c1ccc1ccccc12`: in experiment [4], the Potency is 25.1 µM (active).
With `CN(C)CCC(=O)[C@@]1(O)CC[C@H]2[C@H]3CC=C4C[C@@H](O)CC[C@]4(C)[C@H]3CC[C@]21C`, the Potency in experiment [14] was 2.51 µM (active).
On to `CC[C@@]1([C@@H]2O[C@@H]([C@H]3O[C@@](O)(CO)[C@H](C)C[C@@H]3C)C[C@@H]2C)CC[C@H]([C@]2(C)CC[C@]3(C[C@H](O)[C@@H](C)[C@@H]([C@@H](C)[C@@H](OC)[C@H](C)C(=O)O)O3)O2)O1` (stereo in doubt), for which the Potency in [13] is 891 nM (active) and 166 nM (active).
Turning to `COc1cc2c(cc1OC)C1C(=O)c3c(O)cc4c(c3OC1CO2)C=CC(C)(C)O4` (stereo not drawn), the Potency in experiment [16] is 15.8 µM (active).
As to `COc1cc2c(cc1OC)C1C(=O)c3c(cc4c(c3O)C=CC(C)(C)O4)OC1CO2` (stereo not drawn), the Potency in experiment [16] is 15.8 µM (active). Further, the Potency result in [17] is “inactive”.
Take `COc1cc2c(cc1O)C(CCc1ccc(Cl)cc1)N(C)CC2` (stereo not drawn): in [16], the Potency result was “inactive”.
Consider `CC1(C)C(=O)C=C[C@]2(C)C1CC(=O)[C@]1(C)C2CC[C@@]2(C)C(c3ccoc3)OC(=O)C3O[C@@]321` (stereo partly drawn), for which the Potency in experiment [16] was 2.51 µM (active). In addition, in experiment [17], the Potency entry was “inactive”.
With `Cc1[nH]cnc1CCN`, in experiment [16], the Potency result was “inactive”.
With `CC(=O)O[C@H]1CC[C@@]2(C)[C@@H](CC[C@H]3[C@H]2CC(=O)[C@@]2(C)[C@@H]3C[C@H]3CC(C)=CC(=O)[C@H]32)C1`, in experiment [16], the activity change, negative = inhibition is 295% [at 11.4 µM] (inactive). The Potency in experiment [17] was 2 µM (active).
`CC(C)=CCCC(C)C1CC[C@@]2(C)C3=C(CC[C@@]12C)C1(C)CCC(O)C(C)(C)C1CC3` (stereo partly drawn): the Potency in experiment [16] is 15.8 µM (active). In [17], the Potency entry was “inactive”.

(Values after PubChem BioAssay (NCATS).)
